Source: PubChem BioAssay (EPA / NIEHS)
Calls of active or inactive are those of the source. How the source made its calls, unless noted: active means hit-call score of the fitted dose curve at least 0.9, where 1 is the maximum; inactive means score below 0.9.

Tests used:
[1] = read-out: Protein phosphatase 2A (PPP2R4), PTPA (gene 5524); assay: LTEA_HepaRG_PPP2R4: Life Technologies and Expression Analysis (LTEA) Assay for Protein phosphatase 2A (PPP2R4) using HepaRG (AID 2283522); conditions: mRNA level, 48 h; actives raise or lower the signal
Procedure, shortened: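 Expression was quantified by Fluidigm qRT-PCR normalised to three housekeeping genes after 48 h treatment. Human HepaRG cells received an 8-point series from 100 µM downward by half-logs, in duplicate with 0.5% DMSO vehicle and 1 mM phenobarbital as induction control.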

[2] = read-out: Phosphatase and tensin (PTEN), PTEN (gene 5728); assay: LTEA_HepaRG_PTEN: Life Technologies and Expression Analysis (LTEA) Assay for Phosphatase and tensin (PTEN) using HepaRG (AID 2283523); conditions: mRNA level, 48 h; actives raise or lower the signal
Procedure, shortened: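 HepaRG, 48 h exposure, 8-pt half-log series from 100 uM top, 0.5% DMSO vehicle, duplicates. Readout: Fluidigm qRT-PCR of PTEN transcript; housekeeping normalization (ACTB, GAPDH, POLR2A). Gain or loss fitted relative to DMSO baseline.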

[3] = read-out: solute carrier (SLC22A1), SLC22A1 (gene 6580); assay: LTEA_HepaRG_SLC22A1: Life Technologies and Expression Analysis (LTEA) Assay for solute carrier (SLC22A1) using HepaRG (AID 2283524); conditions: mRNA level, 48 h; actives raise or lower the signal
Procedure, shortened: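 qRT-PCR readout (TaqMan, Fluidigm arrays) of SLC22A1 transcript, normalized to three housekeeping genes; bidirectional curve fit relative to 0.5% DMSO vehicle. Differentiated human HepaRG cells, 48 h chemical exposure, top concentration 100 uM, half-log steps, eight points.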

[4] = read-out: Pyruvate Dehydrogenase Kinase 4 (PDK4), PDK4 (gene 5166); assay: LTEA_HepaRG_PDK4: Life Technologies and Expression Analysis (LTEA) Assay for Pyruvate Dehydrogenase Kinase 4 (PDK4) using HepaRG (AID 2283525); conditions: mRNA level, 48 h; actives raise or lower the signal
Procedure, shortened: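 HepaRG (human liver line), 48 h chemical exposure, 8-pt half-log CRC top 100 uM, 0.5% DMSO vehicle, duplicates. Readout: TaqMan qRT-PCR of PDK4 mRNA, housekeeping-normalized; gain/loss fit relative to DMSO baseline.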

[5] = read-out: NAD(P)H dehydrogenase [quinone] 1 (NQO1), NQO1 (gene 1728); assay: LTEA_HepaRG_NQO1: Life Technologies and Expression Analysis (LTEA) Assay for NAD(P)H dehydrogenase [quinone] 1 (NQO1) using HepaRG (AID 2283526); conditions: mRNA level, 48 h; actives raise or lower the signal
Procedure, shortened: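 NQO1 transcript induction or loss measured by TaqMan qRT-PCR, referenced to three housekeeping genes and fitted bidirectionally against 0.5% DMSO. HepaRG cultures exposed 48 h, duplicate, eight-point half-log series, top 100 uM.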

[6] = read-out: Nuclear factor erythroid 2-related factor 2 (Homo sapiens) (UniProt Q16236); assay: LTEA_HepaRG_NFE2L2: Life Technologies and Expression Analysis (LTEA) Assay for Nuclear factor erythroid 2-related factor 2 (NFE2L2) Transcription Factor using HepaRG (AID 2283527); conditions: mRNA level, 48 h; actives raise or lower the signal
Procedure, shortened: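 HepaRG, 48 h dosing, 8-pt half-log series from 100 uM in 0.5% DMSO, duplicates. Read-out: NFE2L2 mRNA by qRT-PCR (ACTB/GAPDH/POLR2A normalization). Bidirectional curve fit vs DMSO baseline.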

[7] = read-out: succinate dehydrogenase complex iron sulfur subunit B (SDHB), SDHB (gene 6390); assay: LTEA_HepaRG_SDHB: Life Technologies and Expression Analysis (LTEA) Assay for succinate dehydrogenase complex iron sulfur subunit B (SDHB) using HepaRG (AID 2283528); conditions: mRNA level, 48 h; actives raise or lower the signal
Procedure, shortened: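 SDHB transcript level read by TaqMan qRT-PCR, housekeeping-normalised (ACTB, GAPDH, POLR2A), after 48 h chemical treatment of plated HepaRG cells; eight concentrations top 100 uM, half-log steps, 0.5% DMSO, duplicates; fitted both directions against DMSO.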

[8] = read-out: Signal transducer and activator of transcription 3 (Homo sapiens) (UniProt P40763); assay: LTEA_HepaRG_STAT3: Life Technologies and Expression Analysis (LTEA) Assay for Signal transducer and activator of transcription (STAT3) using HepaRG (AID 2283529); conditions: mRNA level, 48 h; actives raise or lower the signal
Procedure, shortened: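 HepaRG, 48 h exposure, 8-pt half-log series (top 100 uM), 0.5% DMSO vehicle, duplicates. Readout: STAT3 transcript by Fluidigm qRT-PCR, housekeeping-normalized; bidirectional fit vs DMSO baseline.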

[9] = read-out: solute carrier (SLCO1B1), SLCO1B1 (gene 10599); assay: LTEA_HepaRG_SLCO1B1: Life Technologies and Expression Analysis (LTEA) Assay for solute carrier (SLCO1B1) using HepaRG (AID 2283530); conditions: mRNA level, 48 h; actives raise or lower the signal
Procedure, shortened: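 SLCO1B1 transcript levels were quantified by TaqMan qRT-PCR using three housekeeping genes for normalization. This followed 48 h chemical exposure (100 uM top, half-log, 8 points, 0.5% DMSO) of HepaRG liver cells, with gain or loss fitted relative to DMSO.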

[10] = read-out: sulfotransferase 2A1 (SULT2A1), SULT2A1 (gene 6822); assay: LTEA_HepaRG_SULT2A1: Life Technologies and Expression Analysis (LTEA) Assay for sulfotransferase 2A1 (SULT2A1) using HepaRG (AID 2283531); conditions: mRNA level, 48 h; actives raise or lower the signal
Procedure, shortened: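 Expression change of SULT2A1, by qRT-PCR with three housekeeping-gene normalization, was scored bidirectionally versus DMSO. Cells: differentiated HepaRG, dosed in duplicate for 48 h across 8 points, highest 100 µM, half-log dilution, 0.5% DMSO.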

[11] = read-out: Transforming Growth Factor (TGFA), TGFA (gene 7039); assay: LTEA_HepaRG_TGFA: Life Technologies and Expression Analysis (LTEA) Assay for Transforming Growth Factor (TGFA) using HepaRG (AID 2283532); conditions: mRNA level, 48 h; actives raise or lower the signal
Procedure, shortened: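 qRT-PCR read-out of TGFA transcript, normalized to three housekeeping genes, fitted bidirectionally against 0.5% DMSO baseline. Human HepaRG cultures received chemicals for 48 h at eight half-log concentrations, top 100 uM.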

[12] = read-out: Transforming Growth Factor (TGFB1), TGFB1 (gene 7040); assay: LTEA_HepaRG_TGFB1: Life Technologies and Expression Analysis (LTEA) Assay for Transforming Growth Factor (TGFB1) Transporter using HepaRG (AID 2283533); conditions: mRNA level, 48 h; actives raise or lower the signal
Procedure, shortened: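 TGFB1 transcript measured by qRT-PCR with normalisation to three housekeeping genes (ACTB, GAPDH, POLR2A); human HepaRG line treated in duplicate for 48 hr with an 8-point series topping at 100 uM, 0.5% DMSO vehicle, bidirectionally fitted.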

TIMP1, TIMP1 (gene 7076) = assay: LTEA_HepaRG_TIMP1: Life Technologies and Expression Analysis (LTEA) Assay for TIMP1 using HepaRG (AID 2283534); conditions: mRNA level, 48 h; actives raise or lower the signal
Procedure, shortened: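 Bidirectional change in TIMP1 transcript versus 0.5% DMSO, measured by TaqMan qRT-PCR with three housekeeping genes for normalization. HepaRG human liver cells dosed 48 h in duplicate, top concentration 100 uM with half-log dilutions.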

[13] = read-out: Tumor necrosis factor receptor 1 (TNFRSF1A), TNFRSF1A (gene 7132); assay: LTEA_HepaRG_TNFRSF1A: Life Technologies and Expression Analysis (LTEA) Assay for Tumor necrosis factor receptor 1 (TNFRSF1A) using HepaRG (AID 2283535); conditions: mRNA level, 48 h; actives raise or lower the signal
Procedure, shortened: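 mRNA measured by qRT-PCR (TaqMan, Fluidigm arrays) against ACTB/GAPDH/POLR2A housekeepers after 48 h chemical exposure of HepaRG cells. Top concentration 100 uM, half-log 8-point series, duplicates; vehicle 0.5% DMSO, both fit directions.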

[14] = read-out: Thyroid Hormone Responsive (THRSP), THRSP (gene 7069); assay: LTEA_HepaRG_THRSP: Life Technologies and Expression Analysis (LTEA) Assay for Thyroid Hormone Responsive (THRSP) using HepaRG (AID 2283536); conditions: mRNA level, 48 h; actives raise or lower the signal
Procedure, shortened: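 qRT-PCR read-out (Fluidigm TaqMan), housekeeping-normalized (ACTB/GAPDH/POLR2A). HepaRG, 48 h chemical exposure, 8-pt half-log series from 100 uM in 0.5% DMSO, duplicates. Bidirectional curve fit vs 0.5% DMSO baseline.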

[15] = read-out: Cellular tumor antigen p53 (Homo sapiens) (UniProt P04637); assay: LTEA_HepaRG_TP53: Life Technologies and Expression Analysis (LTEA) Assay for Tumor Protein P53 (TP53) using HepaRG (AID 2283537); conditions: mRNA level, 48 h; actives raise or lower the signal
Procedure, shortened: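 TP53 transcript measured by qRT-PCR, normalized to three housekeeping genes, after 48 h treatment of human HepaRG cultures with chemicals from 100 uM downward in half-log steps (0.5% DMSO vehicle, serum-free induction medium). Up- or down-regulation fitted against DMSO.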

[16] = read-out: UDP glucuronosyltransferase (UGT1A1), UGT1A1 (gene 54658); assay: LTEA_HepaRG_UGT1A1: Life Technologies and Expression Analysis (LTEA) Assay for UDP glucuronosyltransferase (UGT1A1) using HepaRG (AID 2283538); conditions: mRNA level, 48 h; actives raise or lower the signal
Procedure, shortened: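 UGT1A1 transcript level, measured by qRT-PCR with three housekeeping genes for normalization, after 48 h treatment of human HepaRG cells (0.5% DMSO, duplicates, up to 100 uM, half-log steps, 8 points). Curves fit both directions against DMSO baseline.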

[17] = read-out: UDP glucuronosyltransferase (UGT1A6), UGT1A6 (gene 54578); assay: LTEA_HepaRG_UGT1A6: Life Technologies and Expression Analysis (LTEA) Assay for UDP glucuronosyltransferase (UGT1A6) using HepaRG (AID 2283539); conditions: mRNA level, 48 h; actives raise or lower the signal
Procedure, shortened: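 Expression was quantified by TaqMan qRT-PCR on Fluidigm arrays with ACTB/GAPDH/POLR2A normalization and bidirectional fitting against 0.5% DMSO. HepaRG cells (~100,000/well) were treated in duplicate for 48 h at eight half-log concentrations up to 100 uM in serum-free induction medium.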

[18] = read-out: X-box binding protein 1 (XBP1), XBP1 (gene 7494); assay: LTEA_HepaRG_XBP1: Life Technologies and Expression Analysis (LTEA) Assay for X-box binding protein 1 (XBP1) using HepaRG (AID 2283540); conditions: mRNA level, 48 h; actives raise or lower the signal
Procedure, shortened: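 XBP1 transcript by qRT-PCR (housekeeping-normalized: ACTB, GAPDH, POLR2A) after 48 h chemical treatment of HepaRG cells, 8-point half-log series topping at 100 uM, vehicle 0.5% DMSO. Gain and loss of signal fitted relative to DMSO.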

[19] = LTEA_HepaRG_LDH_cytotoxicity: Cytotoxicity Assessment in the Life Technologies and Expression Analysis (LTEA) Assay (AID 2283563; active means hit-call score of the fitted dose curve at least 0.9, where 1 is the maximum)
Procedure, shortened: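 LDH release into culture medium read after 48 h chemical treatment of HepaRG cells. Duplicate wells, eight-point half-log series topping at 100 uM, 0.5% DMSO vehicle and baseline.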

Measured: AC50

Chain of Cellular tumor antigen p53 (Homo sapiens) (P04637 whole entry, looked up): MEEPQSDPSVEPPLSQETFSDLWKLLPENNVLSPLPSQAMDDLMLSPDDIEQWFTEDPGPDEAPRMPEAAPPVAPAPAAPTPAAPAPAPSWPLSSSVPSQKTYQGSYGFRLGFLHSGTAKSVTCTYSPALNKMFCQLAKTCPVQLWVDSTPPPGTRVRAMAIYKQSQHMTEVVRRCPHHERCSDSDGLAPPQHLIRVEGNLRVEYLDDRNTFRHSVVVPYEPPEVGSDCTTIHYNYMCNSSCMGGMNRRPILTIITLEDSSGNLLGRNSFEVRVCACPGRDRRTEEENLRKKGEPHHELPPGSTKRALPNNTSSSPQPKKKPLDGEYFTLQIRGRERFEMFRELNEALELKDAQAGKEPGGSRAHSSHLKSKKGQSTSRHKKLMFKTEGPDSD
Chain of Signal transducer and activator of transcription 3 (Homo sapiens) (P40763 whole entry, looked up): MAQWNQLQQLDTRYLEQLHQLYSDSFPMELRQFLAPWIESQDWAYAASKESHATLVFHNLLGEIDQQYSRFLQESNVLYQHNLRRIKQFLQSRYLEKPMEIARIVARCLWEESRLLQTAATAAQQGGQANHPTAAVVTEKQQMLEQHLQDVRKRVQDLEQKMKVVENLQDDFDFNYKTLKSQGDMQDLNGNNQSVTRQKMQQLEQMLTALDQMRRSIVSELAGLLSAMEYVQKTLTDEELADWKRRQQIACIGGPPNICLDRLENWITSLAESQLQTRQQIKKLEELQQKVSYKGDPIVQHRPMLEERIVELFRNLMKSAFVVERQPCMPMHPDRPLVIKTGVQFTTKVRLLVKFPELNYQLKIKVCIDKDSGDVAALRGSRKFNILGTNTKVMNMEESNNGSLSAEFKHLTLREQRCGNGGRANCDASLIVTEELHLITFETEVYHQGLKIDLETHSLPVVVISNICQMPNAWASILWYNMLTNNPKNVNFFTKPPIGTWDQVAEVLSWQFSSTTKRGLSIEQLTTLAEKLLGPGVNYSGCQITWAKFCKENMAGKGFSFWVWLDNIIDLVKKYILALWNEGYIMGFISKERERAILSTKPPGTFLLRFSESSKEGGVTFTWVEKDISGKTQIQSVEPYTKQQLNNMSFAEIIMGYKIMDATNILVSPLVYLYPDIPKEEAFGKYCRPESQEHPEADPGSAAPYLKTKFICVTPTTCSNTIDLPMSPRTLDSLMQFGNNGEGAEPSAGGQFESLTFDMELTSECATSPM
Chain of Nuclear factor erythroid 2-related factor 2 (Homo sapiens) (Q16236 whole entry, looked up): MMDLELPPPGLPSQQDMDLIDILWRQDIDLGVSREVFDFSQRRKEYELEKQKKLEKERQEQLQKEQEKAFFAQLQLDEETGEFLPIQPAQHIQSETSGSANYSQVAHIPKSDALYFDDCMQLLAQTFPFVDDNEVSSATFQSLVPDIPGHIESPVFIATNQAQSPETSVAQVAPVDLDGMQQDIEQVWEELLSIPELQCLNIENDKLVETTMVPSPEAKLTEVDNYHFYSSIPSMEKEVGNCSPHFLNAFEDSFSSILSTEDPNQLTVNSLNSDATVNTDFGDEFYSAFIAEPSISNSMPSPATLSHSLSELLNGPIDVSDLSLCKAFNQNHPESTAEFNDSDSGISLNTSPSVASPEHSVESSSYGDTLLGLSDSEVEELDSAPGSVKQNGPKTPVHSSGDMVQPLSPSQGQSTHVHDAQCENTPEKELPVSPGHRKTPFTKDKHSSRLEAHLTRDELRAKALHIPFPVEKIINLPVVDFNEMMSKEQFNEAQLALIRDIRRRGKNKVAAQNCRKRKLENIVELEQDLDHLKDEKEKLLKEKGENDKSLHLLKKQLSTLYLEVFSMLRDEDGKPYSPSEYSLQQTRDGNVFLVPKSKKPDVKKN

Cc1ccc([N+](=O)[O-])cc1
active: [16] 8.26 µM
inactive: all other assays above

Nc1ccc([N+](=O)[O-])cc1
inactive: all assays above

OCCCl
inactive: all assays above

COP(=S)(OC)SCN1C(=O)c2ccccc2C1=O
inactive: all assays above

[Cl-].[Cl-].[Hg+2]
active: [14] 21.8 µM
not listed: [19]
inactive: all other assays above

Oc1ccccc1Cl
inactive: all assays above

COC(=O)Nc1nc2ccccc2[nH]1
active: [16] 31.4 µM
inactive: all other assays above
